The results in this text go back to paper PMC7862700, “An all-to-all approach to the identification of sequence-specific readers for epigenetic DNA modifications on cytosine”.

Common to all, as to experiment: DAPPL (digital affinity profiling via proximity ligation, sequencing); 10 mM Tris-HCl pH 7.5, 50 mM NaCl, 1 mM DTT, 4% glycerol, room temperature, 30 min; GST-TFs on glutathione beads, 16-mer random dsDNA library, 0.1% formaldehyde crosslink after washing; high values mean tight binding
Conditions in all cases: protein: recombinant; tags: N-terminal GST; dsDNA, one strand shown

One assay deals with T1, ELK1 (Homo sapiens, UniProt P19419 1-428).
T1 sequence: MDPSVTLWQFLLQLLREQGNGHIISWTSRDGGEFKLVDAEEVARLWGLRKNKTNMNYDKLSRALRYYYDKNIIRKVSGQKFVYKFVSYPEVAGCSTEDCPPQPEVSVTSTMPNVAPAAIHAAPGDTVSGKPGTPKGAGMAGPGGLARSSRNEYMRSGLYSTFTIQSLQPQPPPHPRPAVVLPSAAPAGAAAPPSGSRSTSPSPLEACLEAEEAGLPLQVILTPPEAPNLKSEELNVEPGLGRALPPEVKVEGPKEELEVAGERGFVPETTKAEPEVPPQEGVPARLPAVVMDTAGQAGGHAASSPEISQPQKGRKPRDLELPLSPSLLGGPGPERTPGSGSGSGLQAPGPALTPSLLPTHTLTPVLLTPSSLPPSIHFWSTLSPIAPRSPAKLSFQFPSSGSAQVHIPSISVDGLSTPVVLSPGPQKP
The procedure, abridged:
(§1)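 Sequencing on an Illumina NextSeq500 followed washing, crosslinking with 0.1% formaldehyde, proximity ligation (BsaI/T4 ligase, 1 h, 37 °C) and PCR amplification of pools that had been incubated for 30 min at room temperature with 200 nmole of a random double-stranded 16-mer DNA library in Tris/NaCl/DTT/glycerol buffer. Each pool held DNA-barcoded human transcription factors, expressed in yeast as GST fusions and captured on glutathione beads, plus a tag-only sample. Binding signal is a hexamer's read frequency for a factor divided by its frequency in the tag-only sample.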

A further assay concerns the target T2, GABPA (Homo sapiens, UniProt Q06546 1-454).
T2 sequence: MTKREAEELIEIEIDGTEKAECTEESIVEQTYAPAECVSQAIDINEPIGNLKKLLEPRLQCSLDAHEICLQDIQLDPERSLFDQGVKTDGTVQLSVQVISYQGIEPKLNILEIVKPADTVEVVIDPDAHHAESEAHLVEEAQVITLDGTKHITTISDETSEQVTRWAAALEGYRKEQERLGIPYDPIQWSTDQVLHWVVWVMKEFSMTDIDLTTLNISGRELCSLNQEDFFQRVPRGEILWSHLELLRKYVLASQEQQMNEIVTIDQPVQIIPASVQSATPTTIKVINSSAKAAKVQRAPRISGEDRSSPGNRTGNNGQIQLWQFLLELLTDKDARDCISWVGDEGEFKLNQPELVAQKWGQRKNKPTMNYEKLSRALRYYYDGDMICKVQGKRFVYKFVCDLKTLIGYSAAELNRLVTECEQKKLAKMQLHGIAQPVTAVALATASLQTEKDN
The procedure, abridged:
as §1

The next assay concerns the target T3, ERG (Homo sapiens, UniProt P11308 1-479).
T3 sequence: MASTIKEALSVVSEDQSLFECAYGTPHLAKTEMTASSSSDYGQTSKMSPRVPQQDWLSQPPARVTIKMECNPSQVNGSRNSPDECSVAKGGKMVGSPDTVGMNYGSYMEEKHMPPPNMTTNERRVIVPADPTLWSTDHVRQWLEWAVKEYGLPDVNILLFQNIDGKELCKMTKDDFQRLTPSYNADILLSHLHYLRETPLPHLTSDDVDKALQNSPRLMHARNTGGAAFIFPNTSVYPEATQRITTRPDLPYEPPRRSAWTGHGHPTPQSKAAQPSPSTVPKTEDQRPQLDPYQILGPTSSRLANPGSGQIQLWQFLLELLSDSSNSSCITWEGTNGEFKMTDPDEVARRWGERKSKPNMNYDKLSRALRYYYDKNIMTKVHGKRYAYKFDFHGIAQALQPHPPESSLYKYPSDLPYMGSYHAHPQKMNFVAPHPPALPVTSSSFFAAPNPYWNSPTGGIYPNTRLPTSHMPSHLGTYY
The method in brief: as §1

Another assay addresses ELF1 (Homo sapiens, UniProt P32519 1-619). The method in brief: as §1
The target of another assay is T4, ELK3 (Homo sapiens, UniProt P41970 1-407).
T4 sequence: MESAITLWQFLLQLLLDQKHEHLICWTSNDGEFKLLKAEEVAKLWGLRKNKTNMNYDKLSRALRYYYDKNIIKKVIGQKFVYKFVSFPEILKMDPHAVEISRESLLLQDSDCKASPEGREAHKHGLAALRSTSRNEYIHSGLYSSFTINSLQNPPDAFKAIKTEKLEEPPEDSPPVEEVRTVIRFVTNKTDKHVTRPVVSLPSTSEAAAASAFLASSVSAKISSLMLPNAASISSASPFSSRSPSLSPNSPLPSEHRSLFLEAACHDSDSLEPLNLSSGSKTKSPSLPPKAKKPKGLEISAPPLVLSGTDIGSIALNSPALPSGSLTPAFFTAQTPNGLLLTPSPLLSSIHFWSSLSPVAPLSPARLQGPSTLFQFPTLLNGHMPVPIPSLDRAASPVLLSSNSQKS
The procedure, abridged:
as §1

The target of another assay is T5, SPIC (Homo sapiens, UniProt Q8N5J4 1-248).
T5 sequence: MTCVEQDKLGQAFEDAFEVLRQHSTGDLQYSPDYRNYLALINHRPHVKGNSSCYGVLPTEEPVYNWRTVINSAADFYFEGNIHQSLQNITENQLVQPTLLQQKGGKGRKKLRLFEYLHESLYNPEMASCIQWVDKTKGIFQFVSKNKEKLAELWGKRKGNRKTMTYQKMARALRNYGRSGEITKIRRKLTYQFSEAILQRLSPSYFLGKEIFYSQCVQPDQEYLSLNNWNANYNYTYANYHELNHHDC
The method in brief: as §1

For the next assay, the target named is T6, ELK4 (Homo sapiens, UniProt P28324-2 1-405).
T6 sequence: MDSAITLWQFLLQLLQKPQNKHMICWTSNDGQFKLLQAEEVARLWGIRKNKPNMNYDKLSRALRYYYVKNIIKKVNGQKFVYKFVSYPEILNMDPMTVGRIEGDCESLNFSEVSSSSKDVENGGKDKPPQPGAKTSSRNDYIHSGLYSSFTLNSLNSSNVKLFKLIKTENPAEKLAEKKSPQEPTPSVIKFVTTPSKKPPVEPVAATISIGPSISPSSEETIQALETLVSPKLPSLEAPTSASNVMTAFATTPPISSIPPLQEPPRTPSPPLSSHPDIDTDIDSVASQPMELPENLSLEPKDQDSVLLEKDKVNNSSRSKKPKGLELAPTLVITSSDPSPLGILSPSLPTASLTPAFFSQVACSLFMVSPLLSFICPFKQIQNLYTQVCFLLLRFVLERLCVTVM
The procedure, abridged:
as §1

The next assay has as its target T7, ERF (Homo sapiens, UniProt P50548 1-548).
T7 sequence: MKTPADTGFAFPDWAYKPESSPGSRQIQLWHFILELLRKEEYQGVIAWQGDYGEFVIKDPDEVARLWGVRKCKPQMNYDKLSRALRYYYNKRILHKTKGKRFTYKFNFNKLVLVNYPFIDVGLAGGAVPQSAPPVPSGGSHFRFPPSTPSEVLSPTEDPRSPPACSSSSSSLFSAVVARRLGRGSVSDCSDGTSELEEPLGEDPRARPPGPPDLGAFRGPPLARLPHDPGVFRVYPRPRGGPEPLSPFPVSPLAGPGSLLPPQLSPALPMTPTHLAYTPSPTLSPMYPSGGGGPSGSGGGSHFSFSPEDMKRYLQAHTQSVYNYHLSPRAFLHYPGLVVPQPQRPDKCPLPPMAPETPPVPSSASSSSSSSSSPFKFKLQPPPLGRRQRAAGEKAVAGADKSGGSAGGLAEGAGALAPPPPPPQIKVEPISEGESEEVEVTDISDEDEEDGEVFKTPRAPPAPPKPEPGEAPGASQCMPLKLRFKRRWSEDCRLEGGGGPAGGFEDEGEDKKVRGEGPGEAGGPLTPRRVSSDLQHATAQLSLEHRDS
The procedure, abridged:
as §1

Another assay concerns the target T8, ETV3L (Homo sapiens, UniProt Q6ZN32 1-361).
T8 sequence: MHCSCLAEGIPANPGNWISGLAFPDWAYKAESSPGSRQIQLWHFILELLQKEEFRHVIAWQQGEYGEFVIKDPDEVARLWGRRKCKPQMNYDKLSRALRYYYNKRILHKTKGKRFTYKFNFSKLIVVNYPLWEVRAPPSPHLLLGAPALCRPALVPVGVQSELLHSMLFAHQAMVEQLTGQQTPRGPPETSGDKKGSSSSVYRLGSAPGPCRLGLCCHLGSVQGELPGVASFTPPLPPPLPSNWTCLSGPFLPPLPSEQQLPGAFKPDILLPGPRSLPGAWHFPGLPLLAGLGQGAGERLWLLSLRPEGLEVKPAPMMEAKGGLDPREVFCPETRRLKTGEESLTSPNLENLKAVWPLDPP
The procedure, abridged:
as §1

A further assay deals with T9, ETS2 (Homo sapiens, UniProt P15036 1-469).
T9 sequence: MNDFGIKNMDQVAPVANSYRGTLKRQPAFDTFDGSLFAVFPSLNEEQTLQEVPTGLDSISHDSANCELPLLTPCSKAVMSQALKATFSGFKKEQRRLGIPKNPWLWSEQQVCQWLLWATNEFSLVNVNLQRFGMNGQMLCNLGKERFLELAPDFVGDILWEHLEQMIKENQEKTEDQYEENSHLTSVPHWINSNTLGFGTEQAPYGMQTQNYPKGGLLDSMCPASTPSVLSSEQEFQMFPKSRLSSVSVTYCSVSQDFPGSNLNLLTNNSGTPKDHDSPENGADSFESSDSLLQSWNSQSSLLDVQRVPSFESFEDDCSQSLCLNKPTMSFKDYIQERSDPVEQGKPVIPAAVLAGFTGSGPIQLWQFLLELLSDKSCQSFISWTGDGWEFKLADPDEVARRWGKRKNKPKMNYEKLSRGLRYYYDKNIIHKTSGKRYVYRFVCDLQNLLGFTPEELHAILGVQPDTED
The method in brief:
as §1

A further assay concerns the target T10, ETV3 (Homo sapiens, UniProt P41162-2 1-143).
T10 sequence: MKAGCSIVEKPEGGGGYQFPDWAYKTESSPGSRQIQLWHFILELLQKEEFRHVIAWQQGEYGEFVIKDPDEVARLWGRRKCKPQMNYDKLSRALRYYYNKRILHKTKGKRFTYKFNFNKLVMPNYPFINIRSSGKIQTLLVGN
The procedure, abridged:
as §1

The target in the next assay is ETV6 (Homo sapiens, UniProt P41212 1-452). The procedure, abridged: as §1
ETV6, sequence (P41212 whole entry): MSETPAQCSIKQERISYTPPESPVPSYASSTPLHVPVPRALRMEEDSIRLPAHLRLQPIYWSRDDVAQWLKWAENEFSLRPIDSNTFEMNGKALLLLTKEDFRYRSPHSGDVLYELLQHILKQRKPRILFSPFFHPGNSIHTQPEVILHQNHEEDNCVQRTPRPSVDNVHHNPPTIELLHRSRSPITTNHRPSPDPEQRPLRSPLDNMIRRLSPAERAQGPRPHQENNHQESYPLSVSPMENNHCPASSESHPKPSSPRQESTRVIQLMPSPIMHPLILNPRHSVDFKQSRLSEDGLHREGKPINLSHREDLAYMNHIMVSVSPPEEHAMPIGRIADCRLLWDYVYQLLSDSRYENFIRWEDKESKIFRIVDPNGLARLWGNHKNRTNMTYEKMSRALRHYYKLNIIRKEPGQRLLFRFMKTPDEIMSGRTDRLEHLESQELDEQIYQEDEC

ELF1, sequence (P32519 whole entry): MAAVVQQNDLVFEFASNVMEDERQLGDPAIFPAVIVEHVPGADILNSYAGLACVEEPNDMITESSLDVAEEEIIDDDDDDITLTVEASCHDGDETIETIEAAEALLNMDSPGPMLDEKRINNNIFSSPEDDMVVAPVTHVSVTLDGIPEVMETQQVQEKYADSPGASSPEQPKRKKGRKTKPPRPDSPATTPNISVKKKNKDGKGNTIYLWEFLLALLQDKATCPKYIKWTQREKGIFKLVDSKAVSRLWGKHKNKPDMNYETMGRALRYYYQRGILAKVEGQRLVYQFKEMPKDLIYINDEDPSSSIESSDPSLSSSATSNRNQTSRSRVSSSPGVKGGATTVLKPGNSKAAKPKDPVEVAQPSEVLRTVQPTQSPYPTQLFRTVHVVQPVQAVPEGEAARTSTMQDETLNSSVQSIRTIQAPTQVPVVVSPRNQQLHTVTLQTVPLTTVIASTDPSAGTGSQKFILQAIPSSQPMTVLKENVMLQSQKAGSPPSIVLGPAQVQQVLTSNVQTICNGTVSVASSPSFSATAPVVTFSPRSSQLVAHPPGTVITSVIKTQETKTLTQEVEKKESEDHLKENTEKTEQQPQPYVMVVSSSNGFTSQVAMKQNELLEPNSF

On to AGTCTC, for which the binding signal was 1.02 fold enrichment (6-mer frequency, TF over GST control) with ELK1; 1.01 fold enrichment (6-mer frequency, TF over GST control) with GABPA; 1.06 fold enrichment (6-mer frequency, TF over GST control) with ERG; 1.05 fold enrichment (6-mer frequency, TF over GST control) with ELF1; 1.03 fold enrichment (6-mer frequency, TF over GST control) with ELK3; 1.1 fold enrichment (6-mer frequency, TF over GST control) with SPIC. Further, the binding signal in the assay with ELK4 is 1.05 fold enrichment (6-mer frequency, TF over GST control); in the assay with ERF, 1.04 fold enrichment (6-mer frequency, TF over GST control); with ETV3L, 1.06 fold enrichment (6-mer frequency, TF over GST control); in the assay with ETS2, 1.05 fold enrichment (6-mer frequency, TF over GST control); with ETV3 it was 1.09 fold enrichment (6-mer frequency, TF over GST control); in the assay with ETV6, 1.04 fold enrichment (6-mer frequency, TF over GST control).
